Results filed as inconclusive are left out. Calls of active or inactive are those of the source. Unless noted, the call rests on the fitted dose curve.

Consider nine compounds from PubChem BioAssay (NCATS).

The target in assay [1] is Peroxisome proliferator-activated receptor delta (Homo sapiens) (UniProt Q03181). Briefly: qHTS assay for small molecule agonists of peroxisome proliferator-activated receptor delta signaling (AID 588534).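 Further: 0% = DMSO basal wells and 100% = positive control agonist at 10 µM.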 In short, it runs like this:
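EC50 and efficacy values derive from Hill fits of a concentration series in a beta-lactamase reporter cell assay. Exposure is 18 hrs at 37 C, with CCF4 fluorescence as the readout.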
A general note: qHTS replaces the single test concentration by a dilution series.

Assay [2] can be described thus: Primary qHTS for inhibitors of SARS-S pseudo-typed particle cell entry (AID 1479145). Further: nearly all actives have a fitted effect of over 45% in size. On activity change, negative = inhibition: on the % scale 0 is the no-effect control and ±100 the full control effect. Conditions: outcome: dose series up to 57.1 µM unless noted.
A short description of assay [3]: Primary qHTS for Huh7 cytotoxicity: counterscreen for inhibitors of MERS-S pseudotyped particle cell entry (AID 1479147). Conditions: outcome: dose series up to 57.1 µM unless noted.
The nature of assay [4]: Primary qHTS for Vero E6 cytotoxicity: counterscreen for inhibitors of SARS-S pseudo-typed particle cell entry (AID 1479150). Conditions: outcome: dose series up to 57.1 µM unless noted.
The nature of assay [5]: Confirmatory qHTS to identify inhibitors of SARS-CoV-2 cell entry (AID 1645844). Further: potency means the concentration at half of the fitted maximal effect; nearly all actives have a fitted effect of over 45% in size. In short, it runs like this:
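HEK293-ACE2, overnight seeding; cpd 1 h, 37C/5% CO2; + SARS-CoV-2-S MLV PP (Wuhan-Hu-1, ΔC19); 48 h; Bright-Glo luminescence. Data normalised to S PP and bald PP wells.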

Assay [6] is described as follows: Cytotoxicity counterscreen for inhibitors of SARS-CoV-2 cell entry (AID 1645845). Further: nearly all actives have a fitted effect of over 50% in size. The note with it: outcome: dose series up to 57.1 µM unless noted. Summed up:
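Counterscreen run in the same HEK293-ACE2 line as the pseudotyped-particle entry assay, without particles. Viability after 48 h at 37 C was read as ATP luminescence, scaled between cell-containing and cell-free wells.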
(In general: Counterscreens check selectivity or assay interference.)

The nature of assay [7]: Primary qHTS to identify inhibitors of SARS-CoV-2 cell entry (AID 1645846). Further: nearly all actives have a fitted effect of over 45% in size. Further: potency means the concentration at half of the fitted maximal effect. The note with it: SARS-CoV-2 pseudovirus cell entry assay, luminescence; activity change, negative = inhibition: at 57.1 µM (top of the series) unless noted. In short, it runs like this: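 Using luciferase-reporting pseudoviruses carrying Wuhan-Hu-1 spike, the screen tracks entry into stably ACE2-expressing cells over 48 hr. Activity is expressed relative to spike particles versus particles lacking any fusion protein.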

A short description of assay [8]: VSVG counterscreen qHTS to identify inhibitors of SARS-CoV-2 cell entry (AID 1645847). Further: nearly all actives have a fitted effect of over 65% in size. Further: potency means the concentration at half of the fitted maximal effect. On activity change, negative = inhibition: on the % scale 0 is the no-effect control and ±100 the full control effect. In short, it runs like this: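 Entry of VSV-G pseudotyped particles into human ACE2-expressing HEK293 cells was measured by luciferase luminescence 48 h after infection, with compound added 1 h beforehand.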
Assay [9] is described as follows: Primary qHTS for inhibitors of MERS-S pseudo-typed particle cell entry (AID 1479149). Further: nearly all actives have a fitted effect of over 60% in size. On activity change, negative = inhibition: on the % scale 0 is the no-effect control and ±100 the full control effect. Conditions: outcome: dose series up to 57.1 µM unless noted.
Assay [10] addresses Glutathione peroxidase 1 (Homo sapiens) (UniProt P07203). Briefly: Primary qHTS Assay for Inhibitors of Recombinant Selenoprotein Glutathione Peroxidase 1 (GPX1) (AID 1845191; active means well fitted curve in the direction sought with a large enough effect; an effect the other way counts as inactive or inconclusive; further: on the % scale 0 is the no-effect control and ±100 the full control effect; nearly all actives have a fitted effect of over 65% in size). In short, it runs like this:
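GR-coupled readout: NADPH consumption tracked by fluorescence, ex 340/em 450 nm, at t=0 and after 15 min at RT. Final mix 10 nM GPX1, 1 mM GSH, 0.5 mM CHP, 0.5 mM NADPH, 100 nM GR, 0.01% BSA, following 30 min enzyme–compound preincubation.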

Assay [11] has as its target Phospholipid hydroperoxide glutathione peroxidase GPX4 (Homo sapiens) (UniProt P36969). Briefly: Primary qHTS Assay for Inhibitors of Recombinant Selenoprotein Glutathione Peroxidase 4 (GPX4) (AID 1845192; active means well fitted curve in the direction sought with a large enough effect; an effect the other way counts as inactive or inconclusive; further: on the % scale 0 is the no-effect control and ±100 the full control effect; nearly all actives have a fitted effect of over 65% in size). Summed up:
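Steps: GPX4 plus compound, 30 min RT; add GR/GSH/NADPH master mix; start with cumene hydroperoxide; read 340/450 nm fluorescence at 0 and 15 min. Finals were 200 nM GPX4, 1 mM GSH, 0.5 mM CHP, 0.5 mM NADPH, 100 nM GR.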

The target of assay [12] is Nuclear receptor subfamily 1 group I member 3 (Homo sapiens) (UniProt Q14994). Briefly: Primary qHTS for antagonist of constitutive androstane receptor (CAR) against the NCATS DSHEA and TCM libraries (AID 1794836; active means well fitted curve in the direction sought with a large enough effect; an effect the other way counts as inactive or inconclusive;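 further: HepG2 cells stably expressing hCAR with CYP2B6 luciferase reporter stimulated by CITCO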). Summed up: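 HepG2-CYP2B6-hCAR cells, attached 5 h, given compounds plus CITCO agonist […], incubated 24 h at 37 C. Luciferase luminescence read, multiplexed with CellTiter-Fluor viability (Ex/Em 405/540 nm).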
Sequence of Nuclear receptor subfamily 1 group I member 3 (Homo sapiens) (Q14994 whole entry, looked up): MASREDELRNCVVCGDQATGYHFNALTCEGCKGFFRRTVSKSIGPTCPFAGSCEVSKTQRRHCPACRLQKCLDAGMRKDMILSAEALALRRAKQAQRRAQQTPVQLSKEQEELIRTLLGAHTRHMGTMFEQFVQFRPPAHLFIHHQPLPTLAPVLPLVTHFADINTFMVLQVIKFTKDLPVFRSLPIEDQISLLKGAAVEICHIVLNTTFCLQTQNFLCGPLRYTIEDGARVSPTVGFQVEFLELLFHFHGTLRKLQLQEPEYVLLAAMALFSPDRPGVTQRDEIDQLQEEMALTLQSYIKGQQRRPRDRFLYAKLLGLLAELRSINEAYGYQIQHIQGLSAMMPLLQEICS

Assay [13] in a line: KB-8-5-11 P-gp reporter qHTS against the NCATS DSHEA and TCM libraries (AID 1919977; active means well fitted curve in the direction sought with a large enough effect; an effect the other way counts as inactive or inconclusive; further: 0% is about no effect). In short, it runs like this:
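Viability of drug-resistant KB-8-5-11 cells is measured by CellTiter-Glo luminescence following roughly 72 h treatment at 37C. Substances were titrated, with bortezomib as intraplate control.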

Sequence of Phospholipid hydroperoxide glutathione peroxidase GPX4 (Homo sapiens) (P36969 whole entry, looked up): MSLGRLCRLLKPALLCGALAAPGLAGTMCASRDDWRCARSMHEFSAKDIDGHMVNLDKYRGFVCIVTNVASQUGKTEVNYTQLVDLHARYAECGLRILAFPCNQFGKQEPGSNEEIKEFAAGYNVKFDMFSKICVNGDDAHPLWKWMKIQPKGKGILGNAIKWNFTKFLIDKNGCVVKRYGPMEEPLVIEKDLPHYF
Sequence of Glutathione peroxidase 1 (Homo sapiens) (P07203 whole entry, looked up): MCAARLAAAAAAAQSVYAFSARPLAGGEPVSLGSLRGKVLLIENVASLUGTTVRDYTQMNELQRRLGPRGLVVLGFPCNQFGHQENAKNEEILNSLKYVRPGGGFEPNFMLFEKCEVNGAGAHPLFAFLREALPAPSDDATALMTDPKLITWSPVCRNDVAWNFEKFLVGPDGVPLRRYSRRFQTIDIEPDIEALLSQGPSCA
Sequence of Peroxisome proliferator-activated receptor delta (Homo sapiens) (Q03181 whole entry, looked up): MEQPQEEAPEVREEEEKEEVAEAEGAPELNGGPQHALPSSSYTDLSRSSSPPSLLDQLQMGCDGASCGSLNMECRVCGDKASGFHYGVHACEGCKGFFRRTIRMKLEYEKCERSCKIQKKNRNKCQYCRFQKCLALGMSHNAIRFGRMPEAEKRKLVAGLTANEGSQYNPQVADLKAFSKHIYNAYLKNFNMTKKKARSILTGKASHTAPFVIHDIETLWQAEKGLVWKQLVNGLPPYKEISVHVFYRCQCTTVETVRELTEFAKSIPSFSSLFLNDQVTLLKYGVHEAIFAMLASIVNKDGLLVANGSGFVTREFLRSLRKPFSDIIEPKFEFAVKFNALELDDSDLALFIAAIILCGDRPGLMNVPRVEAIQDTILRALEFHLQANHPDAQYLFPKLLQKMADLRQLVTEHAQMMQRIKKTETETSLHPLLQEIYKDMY

Turning to `CC[C@H]1OC(=O)[C@H](C)[C@@H](O[C@H]2C[C@@](C)(OC)[C@@H](O)[C@H](C)O2)[C@H](C)[C@@H](O[C@@H]2O[C@H](C)C[C@H](N(C)C)[C@H]2O)[C@](C)(O)C[C@@H](C)CN(C)[C@H](C)[C@@H](O)[C@]1(C)O`, in assay [1], the outcome was inactive. Besides, the Potency result in assay [2], in assay [3], in assay [4], in [6] and in assay [8] was “inactive” throughout. In addition, the figures for the Potency in assay [5] and in [7] were 24.1 µM (active) and 12.6 µM (active), respectively.

Regarding `C=C[C@@H]1C[C@]1(NC(=O)[C@@H]1C[C@@H](Oc2ncc(OC)c3ccc(Cl)cc23)CN1C(=O)[C@@H](NC(=O)OC(C)(C)C)C(C)(C)C)C(=O)NS(=O)(=O)C1CC1`, the Potency result in assay [2], in assay [3] and in assay [4] was “inactive” throughout. Besides, in [8], the Potency was 10.8 µM (active).

Take `C[C@H]1C[C@H]2[C@H]3CCC4=CC(=O)C=C[C@]4(C)[C@@]3(F)[C@@H](O)C[C@]2(C)[C@@]1(OC(=O)c1ccccc1)C(=O)CO`: the Potency entry in assay [2], in [3], in [4] and in [6] was “inactive” throughout.

In the case of `CC[C@@]1(O)C(=O)OCc2c1cc1n(c2=O)Cc2cc3c([N+](=O)[O-])cccc3nc2-1`, the Potency entry in [2], in [9] and in assay [6] was “inactive” each time. Further, the figures for the Potency in assay [5] and in assay [8] were 0.0175 µM (active) and 0.0221 µM (active), respectively. Moreover, the activity change, negative = inhibition in assay [7] is -97% [at 114 µM].

Consider `CC1(COc2ccc(N3CCC(Oc4ccc(OC(F)(F)F)cc4)CC3)cc2)Cn2cc([N+](=O)[O-])nc2O1` (centres undefined), for which the Potency entry in [2], in assay [3], in assay [4] and in assay [6] was “inactive” each time.

As for `CC(C)c1nc(CN(C)C(=O)N[C@@H](CCN2CCOCC2)C(=O)N[C@H](CC[C@H](Cc2ccccc2)NC(=O)OCc2cncs2)Cc2ccccc2)cs1`, the Potency entry in assay [2], in assay [3], in assay [4] and in assay [6] was “inactive” throughout. Also, the Potency in assay [8] was 21.5 µM (active).

On to `CN(C(=O)/C=C/c1ccoc1)[C@@H]1CC[C@@]2(O)[C@H]3Cc4ccc(O)c5c4[C@@]2(CCN3CC2CC2)[C@H]1O5`, for which the Potency entry in assay [2], in assay [9], in [4], in assay [6], in [7] and in [10] was “inactive” throughout. Besides, the Potency result in [11] was “inactive”.

Consider `COC[C@H]1C[C@@H](c2ncc(-c3ccc4c(c3)COc3cc5c(ccc6[nH]c([C@@H]7CC[C@H](C)N7C(=O)[C@@H](NC(=O)OC)C(C)C)nc65)cc3-4)[nH]2)N(C(=O)[C@H](NC(=O)OC)c2ccccc2)C1`, for which the Potency entry in [2], in [3], in [4] and in [6] was “inactive” throughout. For the same compound, the Potency was 0.341 µM (active) in assay [5] and 1.52 µM (active) in assay [8].

Regarding `C=C1CC[C@H](O)CC1=C/C=C1\CCC[C@]2(C)[C@@H]([C@H](C)/C=C/[C@H](C)C(C)C)CC[C@@H]12`, the Potency entry in [2], in assay [3], in [4], in assay [12] and in assay [13] was “inactive” in each case.
